The record followed here is the supplement of paper PMC3414501.

Assay [1] concerns S. cerevisiae SK1 pCDA2-eGFP (USY613), sporulating. Description: CDA2-GFP sporulation assay sensitivity score (z-score vs DMSO controls); higher = stronger inhibition of sporulation, active = hit call of the paper.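 Further: active if sensitivity score above 5.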
Assay [2] has as its system S. cerevisiae AD1-9 (efflux-pump deficient), vegetative growth in YPD. Description: growth sensitivity score (doubling time z-score vs DMSO controls); higher = slower growth, strongly negative scores also mark growth inhibition (complete suppression), active = hit call of the paper. The gist of the method:
(§1)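 Saccharomyces cerevisiae strains BY4741 and AD1-9 were seeded in rich medium in microtiter plates at an OD600 of 0.065. Compounds were added at a 1:100 dilution of DMSO stock. Optical density was read every 15 min for 24 hours on a Tecan GENios reader. Average doubling time was the time taken to reach a set generation point divided by generation number, and the growth sensitivity score was (compound mean − DMSO-control mean)/DMSO-control SD, using eight DMSO controls per experiment.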

Assay [3] relates to S. cerevisiae BY4741 (wild-type), vegetative growth in YPD. The description is as above. The gist of the method:
as §1

Structures can show the parent of a compound that is named as a salt.

With `CC1CNc2c(cccc2S(=O)(=O)N[C@@H](CCCNC(=N)N)C(=O)N2CC[C@@H](C)C[C@@H]2C(=O)O)C1` (some centres not stated) [Argatroban] (stock concentration (mM, diluted 1:100): 10.1), the “CDA2-GFP sporulation assay sensitivity score” value in assay [1] was -1.04 (inactive). Moreover, the growth sensitivity score in assay [2] is -2.07; in assay [3], -0.6 (inactive).

Consider `Cc1ccc(O)c([C@H](CCN(C(C)C)C(C)C)c2ccccc2)c1` [Tolterodine tartrate] (stock concentration (mM, diluted 1:100): 6.9), for which the “CDA2-GFP sporulation assay sensitivity score” value in assay [1] is 1.84 (inactive). Also, the growth sensitivity score in assay [2] is 2.36 (active); in assay [3] it was 0.36 (inactive).

For the compound `CCS(=O)(=O)CCn1c([N+](=O)[O-])cnc1C` [Tinidazole] (stock concentration (mM, diluted 1:100): 10), in assay [1], the “CDA2-GFP sporulation assay sensitivity score” value was 1.26 (inactive). The growth sensitivity score in assay [2] is -0.62 (inactive); in assay [3], -0.09 (inactive).

On to `CCC1=C(C)CN(C(=O)NCCc2ccc(S(=O)(=O)NC(=O)N[C@H]3CC[C@H](C)CC3)cc2)C1=O` [Glimepiride] (stock concentration (mM, diluted 1:100): 7.7), for which the “CDA2-GFP sporulation assay sensitivity score” value in assay [1] was 0.5 (inactive). In addition, the growth sensitivity score in assay [2] was 1.1 (inactive); in assay [3], -0.03 (inactive).
